{"source": "PubChem BioAssay", "note": "Activity calls are given as the source filed them.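 The calls were made as follows: active = normalized viability below 100% at a tested concentration; inactive = the rest.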", "data": [{"assay": "drug combination growth inhibition, ovarian cancer – cell-based, oncology-focused library, rucaparib conditional, profiling panel (AID 1508598)", "conditions": "patient-derived ovarian cancer cells, CellTiter-Glo viability, 144 h; at 0.0781 µM; OCI-C5x cells; with rucaparib 10 µM; stronger effect = lower value; 100% = cells with rucaparib alone", "values": [{"compound": "N#CCNC(=O)c1ccc(-c2ccnc(Nc3ccc(N4CCOCC4)cc3)n2)cc1", "viability": "122% (inactive)"}, {"compound": "Nc1nc(Nc2ccc(S(N)(=O)=O)cc2)nn1C(=O)c1c(F)cccc1F", "viability": "91.7% (active)"}, {"compound": "O=C(Nc1ccccc1-c1cn2c(CN3CCNCC3)csc2n1)c1cnc2ccccc2n1", "viability": "113% (inactive)"}, {"compound": "COc1ccc(-c2ccc3c(N4CCOCC4)nc(N4C[C@@H](C)O[C@@H](C)C4)nc3n2)cc1CO", "viability": "122% (inactive)"}, {"compound": "CC1(C)CNc2cc(NC(=O)c3cccnc3NCc3ccncc3)ccc21", "viability": "119% (inactive)"}, {"compound": "COc1cc2nccc(Oc3ccc(NC(=O)Nc4cc(C)on4)c(Cl)c3)c2cc1OC", "viability": "113% (inactive)"}, {"compound": "N#Cc1c(NC(=O)c2cccc3ccccc23)sc2c1CCCC2", "viability": "118% (inactive)"}, {"compound": "COc1ccc(-c2ccc3c(N4CCOC[C@@H]4C)nc(N4CCOC[C@@H]4C)nc3n2)cc1CO", "viability": "71.2% (active)"}, {"compound": "Cc1cnc(NC(=O)Nc2cc(Br)c(C)cc2OC[C@@H]2CNCCO2)cn1", "viability": "102% (inactive)"}, {"compound": "COC(=O)c1ccc2c(C(=Nc3ccc(N(C)C(=O)CN4CCN(C)CC4)cc3)c3ccccc3)c(O)[nH]c2c1", "viability": "116% (inactive)"}, {"compound": "Cc1ccc(F)c(NC(=O)Nc2ccc(-c3cccc4[nH]nc(N)c34)cc2)c1", "viability": "111% (inactive)"}]}, {"assay": "drug combination growth inhibition, ovarian cancer – cell-based, oncology-focused library, rucaparib conditional, profiling panel (AID 1508598)", "conditions": "patient-derived ovarian cancer cells, CellTiter-Glo viability, 144 h; at 0.0781 µM; OCI-C5x cells; without rucaparib; stronger effect = lower value", "values": [{"compound": "N#CCNC(=O)c1ccc(-c2ccnc(Nc3ccc(N4CCOCC4)cc3)n2)cc1", "viability": "116% (inactive)"}, {"compound": "Nc1nc(Nc2ccc(S(N)(=O)=O)cc2)nn1C(=O)c1c(F)cccc1F", "viability": "90.6% (active)"}, {"compound": "O=C(Nc1ccccc1-c1cn2c(CN3CCNCC3)csc2n1)c1cnc2ccccc2n1", "viability": "110% (inactive)"}, {"compound": "COc1ccc(-c2ccc3c(N4CCOCC4)nc(N4C[C@@H](C)O[C@@H](C)C4)nc3n2)cc1CO", "viability": "125% (inactive)"}, {"compound": "CC1(C)CNc2cc(NC(=O)c3cccnc3NCc3ccncc3)ccc21", "viability": "141% (inactive)"}, {"compound": "COc1cc2nccc(Oc3ccc(NC(=O)Nc4cc(C)on4)c(Cl)c3)c2cc1OC", "viability": "88.6% (active)"}, {"compound": "N#Cc1c(NC(=O)c2cccc3ccccc23)sc2c1CCCC2", "viability": "109% (inactive)"}, {"compound": "COc1ccc(-c2ccc3c(N4CCOC[C@@H]4C)nc(N4CCOC[C@@H]4C)nc3n2)cc1CO", "viability": "55.7% (active)"}, {"compound": "Cc1cnc(NC(=O)Nc2cc(Br)c(C)cc2OC[C@@H]2CNCCO2)cn1", "viability": "117% (inactive)"}, {"compound": "COC(=O)c1ccc2c(C(=Nc3ccc(N(C)C(=O)CN4CCN(C)CC4)cc3)c3ccccc3)c(O)[nH]c2c1", "viability": "116% (inactive)"}, {"compound": "Cc1ccc(F)c(NC(=O)Nc2ccc(-c3cccc4[nH]nc(N)c34)cc2)c1", "viability": "110% (inactive)"}]}]}
